Reference: PubChem BioAssay (EPA / NIEHS)
Inconclusive results are not listed. Activity calls are given as the source filed them. The calls were made as follows: active = hit-call score of the fitted dose curve at least 0.9, where 1 is the maximum; inconclusive = response in the unintended direction; inactive = score below 0.9.

Experiments:
[1] = biological target: human Phosphodiesterase 4A1 (PDE4A1), PDE4A (gene 5141) (UniProt P27815); assay: NVS_ENZ_hPDE4A1: NovaScreen (NVS) Enzymatic Assay for human Phosphodiesterase 4A1 (PDE4A1) (AID 2283191)
Sequence of human Phosphodiesterase 4A1 (PDE4A1), PDE4A (gene 5141) (P27815 whole entry, looked up): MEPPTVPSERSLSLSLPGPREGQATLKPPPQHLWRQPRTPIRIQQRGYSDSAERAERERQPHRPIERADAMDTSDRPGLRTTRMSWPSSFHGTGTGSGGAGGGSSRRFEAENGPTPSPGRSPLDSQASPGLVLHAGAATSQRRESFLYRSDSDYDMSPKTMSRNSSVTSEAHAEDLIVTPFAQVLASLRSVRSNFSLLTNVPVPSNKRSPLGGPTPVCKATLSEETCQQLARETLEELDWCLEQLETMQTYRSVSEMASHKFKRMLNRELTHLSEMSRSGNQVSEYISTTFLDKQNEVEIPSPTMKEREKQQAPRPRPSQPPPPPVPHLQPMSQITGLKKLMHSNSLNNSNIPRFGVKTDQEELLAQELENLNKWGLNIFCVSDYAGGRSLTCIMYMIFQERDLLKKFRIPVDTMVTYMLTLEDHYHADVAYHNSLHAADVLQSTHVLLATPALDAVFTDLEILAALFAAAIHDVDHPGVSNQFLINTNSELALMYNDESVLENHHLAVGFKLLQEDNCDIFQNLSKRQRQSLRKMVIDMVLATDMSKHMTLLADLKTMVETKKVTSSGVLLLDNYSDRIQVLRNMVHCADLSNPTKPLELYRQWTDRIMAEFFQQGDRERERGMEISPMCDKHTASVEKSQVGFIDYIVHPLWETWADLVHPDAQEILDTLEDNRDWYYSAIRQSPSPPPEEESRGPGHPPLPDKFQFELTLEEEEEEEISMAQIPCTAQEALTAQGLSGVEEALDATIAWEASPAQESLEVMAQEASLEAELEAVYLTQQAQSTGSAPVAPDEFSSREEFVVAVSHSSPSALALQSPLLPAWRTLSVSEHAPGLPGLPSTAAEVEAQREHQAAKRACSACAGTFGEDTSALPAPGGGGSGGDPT
How it was run: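 Cell-free recombinant human PDE4A1 with fluorescent substrate; product separated by electrophoretic mobility shift, 1 h. Screened at 25 uM, then up to 50 uM in concentration-response; loss of signal fitted against DMSO.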

[2] = biological target: cAMP-dependent protein kinase catalytic subunit alpha (Homo sapiens) (UniProt P17612); assay: NVS_ENZ_hPKA: NovaScreen (NVS) Enzymatic Assay for human Protein Kinase A (PKA) (AID 2283192)
How it was run: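 Recombinant human PKA with specific fluorescent substrate, product separated by electrophoretic mobility shift, read 1 h after dosing. Primary screen at 25 uM in duplicate; actives then run in concentration-response up to 50 uM, activity relative to DMSO.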

[3] = biological target: human Phosphodiesterase 5 (PDE5), PDE5A (gene 8654) (UniProt O76074); assay: NVS_ENZ_hPDE5: NovaScreen (NVS) Enzymatic Assay for human Phosphodiesterase 5 (PDE5) (AID 2283194)
How it was run: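 Recombinant human PDE5 with specific substrate, read 1 h after dosing by fluorescence with electrophoretic mobility-shift separation of substrate and product. Initial single-concentration duplicate screen at 25 uM, actives followed in concentration series; loss of activity versus DMSO.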

[4] = biological target: human Phosphodiesterase 10 (PDE10), PDE10A (gene 10846) (UniProt Q9Y233); assay: NVS_ENZ_hPDE10: NovaScreen (NVS) Enzymatic Assay for human Phosphodiesterase 10 (PDE10) (AID 2283195)
Sequence of human Phosphodiesterase 10 (PDE10), PDE10A (gene 10846) (Q9Y233 whole entry, looked up): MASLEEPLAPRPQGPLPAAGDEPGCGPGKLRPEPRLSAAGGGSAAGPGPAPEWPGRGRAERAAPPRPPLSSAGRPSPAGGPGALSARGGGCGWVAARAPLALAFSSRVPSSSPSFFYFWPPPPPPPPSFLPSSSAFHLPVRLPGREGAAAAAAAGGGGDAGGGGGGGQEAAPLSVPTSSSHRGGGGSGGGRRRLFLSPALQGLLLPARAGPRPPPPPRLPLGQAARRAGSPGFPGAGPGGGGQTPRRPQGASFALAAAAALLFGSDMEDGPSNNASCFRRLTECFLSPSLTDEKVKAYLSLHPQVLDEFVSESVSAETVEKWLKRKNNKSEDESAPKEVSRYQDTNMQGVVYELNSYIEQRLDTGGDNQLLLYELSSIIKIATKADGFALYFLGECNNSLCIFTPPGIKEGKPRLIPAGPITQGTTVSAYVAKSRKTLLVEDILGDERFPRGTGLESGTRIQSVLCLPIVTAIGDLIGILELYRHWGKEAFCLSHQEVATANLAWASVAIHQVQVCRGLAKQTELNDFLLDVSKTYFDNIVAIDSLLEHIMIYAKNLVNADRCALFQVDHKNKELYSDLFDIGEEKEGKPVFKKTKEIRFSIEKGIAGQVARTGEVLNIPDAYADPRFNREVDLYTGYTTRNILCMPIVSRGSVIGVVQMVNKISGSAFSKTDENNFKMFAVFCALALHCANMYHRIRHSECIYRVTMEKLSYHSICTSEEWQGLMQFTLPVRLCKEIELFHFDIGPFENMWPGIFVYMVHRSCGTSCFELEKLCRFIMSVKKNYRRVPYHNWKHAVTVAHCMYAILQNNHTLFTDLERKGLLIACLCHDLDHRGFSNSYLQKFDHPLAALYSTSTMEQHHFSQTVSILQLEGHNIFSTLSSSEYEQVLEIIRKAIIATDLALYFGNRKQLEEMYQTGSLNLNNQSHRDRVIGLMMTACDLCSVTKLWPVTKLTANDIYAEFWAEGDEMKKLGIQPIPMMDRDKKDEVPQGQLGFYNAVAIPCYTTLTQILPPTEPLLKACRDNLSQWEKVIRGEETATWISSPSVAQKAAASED
How it was run: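 Fluorescence/mobility-shift readout of PDE10A enzyme activity, taken 1 h post-dosing. Primary screen in duplicate at 25 uM; actives (e.g. ≥30% inhibition) retested as singleton concentration-response, top concentration 50 uM.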

[5] = biological target: human Mitogen- and Stress-activated Protein Kinase-1 (Msk1), RPS6KA5 (gene 9252) (UniProt O75582); assay: NVS_ENZ_hMsk1: NovaScreen (NVS) Enzymatic Assay for human Mitogen- and Stress-activated Protein Kinase-1 (Msk1) (AID 2283187)
Sequence of human Mitogen- and Stress-activated Protein Kinase-1 (Msk1), RPS6KA5 (gene 9252) (O75582 whole entry, looked up): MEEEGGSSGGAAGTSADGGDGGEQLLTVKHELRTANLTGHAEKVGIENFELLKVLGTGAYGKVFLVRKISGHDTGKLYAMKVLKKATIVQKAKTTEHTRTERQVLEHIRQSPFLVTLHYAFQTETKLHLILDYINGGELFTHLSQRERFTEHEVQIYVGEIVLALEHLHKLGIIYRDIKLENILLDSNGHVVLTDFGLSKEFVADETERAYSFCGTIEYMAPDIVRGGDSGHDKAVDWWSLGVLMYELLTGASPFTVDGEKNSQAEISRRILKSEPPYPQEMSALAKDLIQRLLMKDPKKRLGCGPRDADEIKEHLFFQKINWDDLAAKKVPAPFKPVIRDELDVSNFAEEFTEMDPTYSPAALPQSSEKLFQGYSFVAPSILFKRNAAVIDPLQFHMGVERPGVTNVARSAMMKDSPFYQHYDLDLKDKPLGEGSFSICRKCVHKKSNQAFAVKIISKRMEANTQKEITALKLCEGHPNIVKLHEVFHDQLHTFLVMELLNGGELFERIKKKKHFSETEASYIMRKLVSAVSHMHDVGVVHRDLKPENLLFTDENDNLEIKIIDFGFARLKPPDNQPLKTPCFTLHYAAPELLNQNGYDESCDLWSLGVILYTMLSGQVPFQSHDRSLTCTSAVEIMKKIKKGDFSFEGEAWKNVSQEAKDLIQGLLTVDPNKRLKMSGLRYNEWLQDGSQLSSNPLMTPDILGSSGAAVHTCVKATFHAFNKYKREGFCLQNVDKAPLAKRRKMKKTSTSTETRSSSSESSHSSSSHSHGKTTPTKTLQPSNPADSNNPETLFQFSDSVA
How it was run: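 Recombinant kinase with fluorescent substrate; product separated by electrophoretic mobility shift, read 1 h after dosing. Screened in duplicate at 25 uM; hits (e.g. ≥30% inhibition) tested in concentration–response up to 50 uM. DMSO baseline.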

[6] = biological target: human Matrix Metalloproteinase-3 (MMP3), MMP3 (gene 4314) (UniProt P08254); assay: NVS_ENZ_hMMP3: NovaScreen (NVS) Enzymatic Assay for human Matrix Metalloproteinase-3 (MMP3) (AID 2283185)
Sequence of human Matrix Metalloproteinase-3 (MMP3), MMP3 (gene 4314) (P08254 whole entry, looked up): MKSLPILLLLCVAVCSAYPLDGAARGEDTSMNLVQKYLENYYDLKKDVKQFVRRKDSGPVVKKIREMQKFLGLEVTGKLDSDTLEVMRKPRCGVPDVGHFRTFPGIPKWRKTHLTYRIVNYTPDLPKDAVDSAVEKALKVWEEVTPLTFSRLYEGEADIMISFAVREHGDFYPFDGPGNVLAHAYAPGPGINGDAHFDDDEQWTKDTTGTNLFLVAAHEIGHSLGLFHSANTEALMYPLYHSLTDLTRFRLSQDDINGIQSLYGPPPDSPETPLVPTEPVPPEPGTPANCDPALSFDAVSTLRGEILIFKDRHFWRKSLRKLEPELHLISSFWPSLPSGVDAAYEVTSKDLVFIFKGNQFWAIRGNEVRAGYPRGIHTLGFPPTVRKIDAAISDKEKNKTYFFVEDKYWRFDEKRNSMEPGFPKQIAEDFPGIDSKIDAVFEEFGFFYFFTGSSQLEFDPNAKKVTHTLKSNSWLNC
How it was run: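 Cell-free recombinant human MMP3 activity, fluorescence intensity read 1 h after dosing. Primary screen duplicate at 25 uM, actives retested in concentration series; loss of signal vs DMSO baseline.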

[7] = biological target: human Protein Phosphatase, Mg2+/Mn2+ Dependent 1A (PPM1A), PPM1A (gene 5494) (UniProt P35813); assay: NVS_ENZ_hPPM1A: NovaScreen (NVS) Enzymatic Assay for human Protein Phosphatase, Mg2+/Mn2+ Dependent 1A (PPM1A) (AID 2283198)
Sequence of human Protein Phosphatase, Mg2+/Mn2+ Dependent 1A (PPM1A), PPM1A (gene 5494) (P35813 whole entry, looked up): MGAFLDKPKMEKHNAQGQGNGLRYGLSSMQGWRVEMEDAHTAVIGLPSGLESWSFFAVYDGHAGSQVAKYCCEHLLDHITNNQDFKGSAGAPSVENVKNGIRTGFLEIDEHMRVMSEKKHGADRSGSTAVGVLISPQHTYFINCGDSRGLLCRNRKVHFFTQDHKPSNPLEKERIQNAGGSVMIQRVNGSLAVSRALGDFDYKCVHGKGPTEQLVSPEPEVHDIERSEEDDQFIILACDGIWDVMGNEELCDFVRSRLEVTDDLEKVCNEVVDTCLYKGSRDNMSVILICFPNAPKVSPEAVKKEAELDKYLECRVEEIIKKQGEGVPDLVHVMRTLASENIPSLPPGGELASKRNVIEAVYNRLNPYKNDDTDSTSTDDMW
How it was run: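 Cell-free recombinant PPM1A phosphatase assay with fluorescent substrate, read 1 h after dosing by electrophoretic mobility shift. Chemicals screened in duplicate at 25 uM, then in concentration-response up to 50 uM; loss of activity versus DMSO.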

[8] = biological target: Serine/threonine-protein phosphatase PP1-alpha catalytic subunit (Homo sapiens) (UniProt P62136); assay: NVS_ENZ_hPPP1CA: NovaScreen (NVS) Enzymatic Assay for human Protein Phosphatase 1 Aatalytic subunit Alpha (PPP1CA) (AID 2283200)
Sequence of Serine/threonine-protein phosphatase PP1-alpha catalytic subunit (Homo sapiens) (P62136 whole entry, looked up): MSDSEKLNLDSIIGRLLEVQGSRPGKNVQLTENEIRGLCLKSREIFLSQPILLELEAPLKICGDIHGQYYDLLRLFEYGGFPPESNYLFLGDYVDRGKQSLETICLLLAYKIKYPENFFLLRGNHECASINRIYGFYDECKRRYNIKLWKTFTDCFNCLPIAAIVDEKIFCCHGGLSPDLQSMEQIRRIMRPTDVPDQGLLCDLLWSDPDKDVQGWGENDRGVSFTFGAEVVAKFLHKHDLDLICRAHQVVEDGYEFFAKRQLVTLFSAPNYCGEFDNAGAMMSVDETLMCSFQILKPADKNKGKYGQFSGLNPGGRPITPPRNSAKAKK
How it was run: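 Recombinant enzyme activity read by fluorescence with electrophoretic mobility shift separating substrate from product, 1.33 h after dosing; loss of signal vs DMSO baseline. Primary screen in duplicate at 25 uM; actives retested in concentration-response up to 50 uM.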

[9] = biological target: human Phosphoinositide 3-kinase alpha (PI3Ka), PIK3CA (gene 5290) (UniProt P42336); assay: NVS_ENZ_hPI3Ka: NovaScreen (NVS) Enzymatic Assay for human Phosphoinositide 3-kinase alpha (PI3Ka) (AID 2283196)
How it was run: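 Duplicate single-point screen (25 uM), then singleton dose-response (max 50 uM) for compounds meeting the threshold. Cell-free kinase reaction, 1 h; fluorescent mobility-shift readout.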

[10] = biological target: human Matrix Metalloproteinase-9 (MMP9), MMP9 (gene 4318) (UniProt P14780); assay: NVS_ENZ_hMMP9: NovaScreen (NVS) Enzymatic Assay for human Matrix Metalloproteinase-9 (MMP9) (AID 2283190);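 also: cell-free recombinant MMP9 protease activity read by fluorescent substrate signal; active means inhibition seen as loss of fluorescence signal versus DMSO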
Sequence of human Matrix Metalloproteinase-9 (MMP9), MMP9 (gene 4318) (P14780 whole entry, looked up): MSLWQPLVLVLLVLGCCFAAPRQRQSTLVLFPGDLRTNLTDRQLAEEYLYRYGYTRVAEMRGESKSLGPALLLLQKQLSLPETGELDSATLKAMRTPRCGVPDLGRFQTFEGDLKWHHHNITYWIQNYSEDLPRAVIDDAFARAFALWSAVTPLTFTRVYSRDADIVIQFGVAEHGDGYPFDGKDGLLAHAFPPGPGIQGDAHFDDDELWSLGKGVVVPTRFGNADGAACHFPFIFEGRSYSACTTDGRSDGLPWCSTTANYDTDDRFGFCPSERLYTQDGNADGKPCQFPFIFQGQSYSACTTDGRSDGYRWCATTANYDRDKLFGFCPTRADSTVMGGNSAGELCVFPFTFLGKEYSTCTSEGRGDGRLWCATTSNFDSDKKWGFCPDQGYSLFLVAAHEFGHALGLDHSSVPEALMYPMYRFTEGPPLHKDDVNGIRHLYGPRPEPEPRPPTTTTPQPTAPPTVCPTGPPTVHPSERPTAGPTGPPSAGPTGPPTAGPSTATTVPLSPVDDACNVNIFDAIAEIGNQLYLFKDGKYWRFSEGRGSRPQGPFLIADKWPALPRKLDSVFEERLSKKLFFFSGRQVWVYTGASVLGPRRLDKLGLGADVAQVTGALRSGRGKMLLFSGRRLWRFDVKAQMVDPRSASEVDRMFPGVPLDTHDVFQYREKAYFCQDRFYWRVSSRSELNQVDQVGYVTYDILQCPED
How it was run: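 Screening concentration 25 uM, duplicate wells, then dose series for confirmation. Cell-free enzymatic reaction measured by fluorescence intensity 1 h post-dosing; decreased signal versus DMSO taken as activity.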

For `O=C(O)Cc1cc(I)c(Oc2cc(I)c(O)c(I)c2)c(I)c1`, the AC50 [1] was 0.0269 µM (active), the outcome [2] was “inactive” and the AC50 [3] was 9.05 µM (active). For the same compound, the AC50 [4] was 8.91 µM (active).

For `CCCCCCCC(=O)O`, the outcome [5] was “inactive”, the outcome [2] was “inactive” and the outcome [3] was “inactive”.

`CCCOc1sc(C(=O)N2CCC(c3cc(CN)ccc3F)CC2)c(C)c1Br` was tested, and the outcome [6] was “inactive”, the outcome [2] was “inactive” and the outcome [7] was “inactive”.

With `CC(C)(C)CC(C)(C)c1ccc(O)c(-n2nc3ccccc3n2)c1` the outcome [5] was “inactive”.

With `OCCC(F)(F)C(F)(F)C(F)(F)C(F)(F)C(F)(F)C(F)(F)F` the outcome [3] was “inactive”.

With `N#C[C@@H]1CC(F)(F)CN1C(=O)CNC1CC2CCC(C1)N2c1ncccn1` (stereo partly specified) the outcome [8] was “inactive”.

With `NC(=O)N(O)[C@@H]1C=C[C@H](Oc2cccc(Oc3ccc(F)cc3)c2)C1` the AC50 [1] was 23 µM (active) and the outcome [7] was “inactive”.

`COCC(C)OCC(C)O` (stereo unspecified) was tested, and the outcome [5] was “inactive” and the outcome [9] was “inactive”.

With `Cc1oc(-c2ccccc2)nc1CCOc1ccc(C[C@H](Nc2ccccc2C(=O)c2ccccc2)C(=O)O)cc1` the outcome [6] was “inactive” and the AC50 [10] was 11.9 µM (active).

With `CCCCOCCO` the outcome [8] was “inactive”.

`CCc1nn(C2CCCCC2)c2cc(C3(C#N)CCC(C(=O)O)CC3)ccc12` (stereo unspecified) was tested, and the AC50 [1] was 0.00229 µM (active), the outcome [3] was “inactive” and the outcome [4] was “inactive”.

With `CCCCCCCCCCCCCCCS(=O)(=O)Oc1ccccc1` the outcome [1] was “inactive”.

With `NC(=O)N1C(=O)C(C(=O)c2cc(Cl)cs2)c2cc(F)c(Cl)cc21` (stereo unspecified) the AC50 [2] was 25 µM (active).

With `c1ccc2cc3c(ccc4ccccc43)cc2c1` the outcome [1] was “inactive”.

With `COC(=O)CCCCC(=O)OC` the outcome [3] was “inactive” and the outcome [7] was “inactive”.

In the case of `CC(O)CO` (stereo unspecified), the outcome [3] is reported as “inactive”.

`CCCCCCC(=O)O` was tested, and the outcome [3] was “inactive” and the outcome [7] was “inactive”.

With `CCN(CC)CCNc1ccc(CNC=O)c2sc3ccc(OC)cc3c(=O)c12` the outcome [10] was “inactive”, the AC50 [1] was 11.8 µM (active) and the AC50 [3] was 6.82 µM (active). The AC50 [4] was 2.06 µM (active) and the outcome [8] was “inactive”.
